Test results as given in PubChem BioAssay.
Inconclusive results are not listed. The source made the active and inactive calls.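 The calls were made as follows, unless noted: active = normalized viability below 100% at a tested concentration; inactive = the rest.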

Columns and labels:
[1] = viability loss in pontine glioma line – cell-based, SU-DIPG-XVII, MIPE5.0, CellTiter-Glo, qHTS, dose response (AID 1347060; cut-off not given, nearly all actives have AC50 up to about 26 µM;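 also: cells exposed to compound for 48 hours before viability readout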); settings: CellTiter-Glo ATP luminescence
[2] = viability loss in pontine glioma line – cell-based, SU-DIPG-XIII, MIPE4.0, CellTiter-Glo, qHTS, dose response (AID 1347061; cut-off not given, nearly all actives have AC50 up to about 37 µM;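 also: cells exposed to compound for 48 hours before readout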); settings: CellTiter-Glo ATP luminescence
[3] = viability loss in pontine glioma line – cell-based, JHH-DIPG-1, MIPE4.0, CellTiter-Glo, qHTS, dose response (AID 1347062; cut-off not given, nearly all actives have AC50 up to about 27 µM;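 also: cells exposed to compound for two days before readout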); settings: JHH-DIPG-1 viability, CellTiter-Glo ATP luminescence
[4] = viability loss in pontine glioma line – cell-based, SU-DIPG-IV, MIPE4.0, CellTiter-Glo, qHTS, dose response (AID 1347063; cut-off not given, nearly all actives have AC50 up to about 30 µM;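 also: compound exposure lasted 48 hours before the viability readout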); settings: CellTiter-Glo ATP luminescence
[5] = viability loss in pontine glioma line – cell-based, SU-DIPG-XIII, MIPE5.0, CellTiter-Glo, qHTS, dose response (AID 1347064; cut-off not given, nearly all actives have AC50 up to about 23 µM;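 also: cells exposed to compound for 48 hours before the viability read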); settings: CellTiter-Glo ATP luminescence
[6] = viability loss in pontine glioma line – cell-based, SU-DIPG-XXV, MIPE5.0, CellTiter-Glo, qHTS, dose response (AID 1347065; cut-off not given, nearly all actives have AC50 up to about 26 µM;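 also: cells exposed to compound for 48 hours before ATP readout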); settings: CellTiter-Glo ATP luminescence
[7] = growth inhibition of DIPG cells – cell-based, MIPE4.0 library, CellTiter-Glo luminescence, qHTS (AID 1347066; cut-off not given, nearly all actives have AC50 up to about 30 µM;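 also: cells exposed to compound for 48 hours before readout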); settings: SU-DIPG-VI viability, CellTiter-Glo ATP luminescence
[8] = JHH-DIPG-1 glioma cell viability, MIPE5.0 library, CellTiter-Glo luminescence, qHTS (AID 1347067; cut-off not given, nearly all actives have AC50 up to about 26 µM;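 also: cells exposed to compound for 48 hours before readout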); settings: JHH-DIPG-1 glioma viability, CellTiter-Glo ATP luminescence
[9] = viability loss with induced miR-34 in A549 – imaging, A549 dox-inducible miR-34, nuclei and caspase counts, primary screen (AID 1347080;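 active = compounds whose cell count with miR-34 switched on is under 0.7 times the count with it off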); settings: A549 miR-34 inducible, Hoechst nuclei count, 48 h
[10] = compounds altering HSF1 focus formation in cells – imaging, Selleck Cancer Library (AID 1347162; in the data active = plate-normalised HSF1 focus index below about 0.46); settings: human cells, HSF1 nuclear foci imaging, at 10 µM; SSMD: measured here: HSF1 foci SSMD mean; cell count: measured here: cell number; plate-normalised HSF1 focus index: stronger effect = lower value
[11] = MELAS cybrid and Rieske KO viability enhancers – cell-based, MELAS cybrids, Rieske KO mouse fibroblasts, CellTiter-Glo, primary screen (AID 1508586;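 active = mean z-score across replicates of 1.96 or higher in either the MELAS or the Rieske mutant cell line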;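 also: z relative to plate mean and SD of compound and empty wells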); settings: low glucose
[12] = drug combination growth inhibition, ovarian cancer – cell-based, oncology-focused library, rucaparib conditional, profiling panel (AID 1508598); settings: patient-derived ovarian cancer cells, CellTiter-Glo viability, 144 h, stronger effect = lower value

Nc1ccc(C(=O)Nc2cccc(-c3nc(N4CCOCC4)c4oc5ncccc5c4n3)c2)cn1
2410: cell count ([9]; measured here: total cells with miR-34 induction, stronger effect = lower value)
inactive: fold change ([9]; stronger effect = lower value, cell number ratio, induced over uninduced) 1.02 | plate-normalised HSF1 focus index [10] 0.989 | viability ([12]; at 0.000305 µM, OCI-C5x cells, with rucaparib 10 µM, 100% = cells with rucaparib alone) 106% | viability ([12]; at 0.000305 µM, OCI-C5x cells, without rucaparib) 111% | viability ([12]; at 0.00122 µM, OCI-C5x cells, with rucaparib 10 µM, 100% = cells with rucaparib alone) 106% | viability ([12]; at 0.00122 µM, OCI-C5x cells, without rucaparib) 107% | viability ([12]; at 0.00488 µM, OCI-C5x cells, with rucaparib 10 µM, 100% = cells with rucaparib alone) 105% | viability ([12]; at 0.00488 µM, OCI-C5x cells, without rucaparib) 108% | viability ([12]; at 0.0195 µM, OCI-C5x cells, with rucaparib 10 µM, 100% = cells with rucaparib alone) 115% | viability ([12]; at 0.0195 µM, OCI-C5x cells, without rucaparib) 112% | viability ([12]; at 0.0781 µM, OCI-C5x cells, with rucaparib 10 µM, 100% = cells with rucaparib alone) 122% | viability ([12]; at 0.0781 µM, OCI-C5x cells, without rucaparib) 117% | viability ([12]; at 0.0781 µM, OCI-P5x cells, with rucaparib 20 µM, 100% = cells with rucaparib alone) 114% | viability ([12]; at 0.0781 µM, OCI-P5x cells, without rucaparib) 117% | viability ([12]; at 0.313 µM, OCI-C5x cells, with rucaparib 10 µM, 100% = cells with rucaparib alone) 147% | viability ([12]; at 0.313 µM, OCI-C5x cells, without rucaparib) 131% | viability ([12]; at 0.313 µM, OCI-P5x cells, with rucaparib 20 µM, 100% = cells with rucaparib alone) 109% | viability ([12]; at 0.313 µM, OCI-P5x cells, without rucaparib) 119% | viability ([12]; at 1.25 µM, OCI-C5x cells, with rucaparib 10 µM, 100% = cells with rucaparib alone) 150% | viability ([12]; at 1.25 µM, OCI-C5x cells, without rucaparib) 151% | viability ([12]; at 1.25 µM, OCI-P5x cells, with rucaparib 20 µM, 100% = cells with rucaparib alone) 111% | viability ([12]; at 1.25 µM, OCI-P5x cells, without rucaparib) 107% | viability ([12]; at 5 µM, OCI-C5x cells, with rucaparib 10 µM, 100% = cells with rucaparib alone) 178% | viability ([12]; at 5 µM, OCI-C5x cells, without rucaparib) 138%
-2.85: z-score ([11]; Rieske KO mouse fibroblast survival, CellTiter-Glo 72 h)
2370: cell count ([9]; measured here: total cells without miR-34 induction)
active: AC50 [1] 4.68 µM | AC50 [2] 18.7 µM | AC50 [3] 16.6 µM | AC50 [4] 16.6 µM | AC50 [5] 8.33 µM | AC50 [6] 2.09 µM | AC50 [7] 11.8 µM | AC50 [8] 8.33 µM | z-score ([11]; MELAS cybrid survival, CellTiter-Glo 48 h, stronger effect = higher value) 3.1 | viability ([12]; at 0.000305 µM, OCI-P5x cells, with rucaparib 20 µM, 100% = cells with rucaparib alone) 83.5% | viability ([12]; at 0.000305 µM, OCI-P5x cells, without rucaparib) 86.3% | viability ([12]; at 0.00122 µM, OCI-P5x cells, with rucaparib 20 µM, 100% = cells with rucaparib alone) 68.8% | viability ([12]; at 0.00122 µM, OCI-P5x cells, without rucaparib) 85.2% | viability ([12]; at 0.00488 µM, OCI-P5x cells, with rucaparib 20 µM, 100% = cells with rucaparib alone) 71.1% | viability ([12]; at 0.00488 µM, OCI-P5x cells, without rucaparib) 81% | viability ([12]; at 0.0195 µM, OCI-P5x cells, with rucaparib 20 µM, 100% = cells with rucaparib alone) 56.8% | viability ([12]; at 0.0195 µM, OCI-P5x cells, without rucaparib) 74.2% | viability ([12]; at 5 µM, OCI-P5x cells, with rucaparib 20 µM, 100% = cells with rucaparib alone) 80% | viability ([12]; at 5 µM, OCI-P5x cells, without rucaparib) 78.9%
6980: cell count [10]
-0.394: SSMD [10]
0.903: fold change ([9]; measured here: relative caspase fold change +Dox/-Dox)
